Screening results from PubChem.
Rows were chosen to be rich in hits. Some 4.8% of all compounds tested hit in one or more screens of this group.
hcDAF-12 act: activators of H. contortus DAF-12 nuclear receptor; activation, % at 6.8 µM; actives 1.4% (n = 370,000); HEK293 hcDAF-12 lit1-tk-luc reporter, luminescence; 0% DMSO, 100% Δ7-dafachronic acid;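 active = activation above the mean of all tested compounds plus 3 SD, cut at about 5.5% in these data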;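 note: 100% = response to 3 µM Δ7-dafachronic acid high control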
DAX1 inh-1: DAX1 (NR0B1) inhibition, primary screen | inhibition, % at 6.8 µM | actives 1.1% (n = 370,000) | HEK293T StAR-luciferase reporter, SF-1/DAX-1 repression relief;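 active = inhibition above the mean over all tested compounds plus 3 SD, cut at about 3.6% in these data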;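 note: 0% = DAX-1 cells with DMSO and 100% = cells lacking DAX-1 with DMSO; higher inhibition means more luminescence from relief of DAX-1 repression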
DAX1 inh-2: NR0B1 (DAX1) inhibition. HEK293 Gal4-DAX1 luciferase reporter, luminescence. actives 0.99% (n = 340,000). inhibition, % at 6.75 µM. P51843. AID 504766;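 active = inhibition above the mean over all tested compounds plus 3 SD, cut at about 4.2% in these data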;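 note: 0% = DAX1-transfected cells with DMSO and 100% = empty-vector control cells with DMSO; inhibition shows as a rise in luminescence from relieved DAX1 repression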
Target sequence (P51843 207-470 limits assumed): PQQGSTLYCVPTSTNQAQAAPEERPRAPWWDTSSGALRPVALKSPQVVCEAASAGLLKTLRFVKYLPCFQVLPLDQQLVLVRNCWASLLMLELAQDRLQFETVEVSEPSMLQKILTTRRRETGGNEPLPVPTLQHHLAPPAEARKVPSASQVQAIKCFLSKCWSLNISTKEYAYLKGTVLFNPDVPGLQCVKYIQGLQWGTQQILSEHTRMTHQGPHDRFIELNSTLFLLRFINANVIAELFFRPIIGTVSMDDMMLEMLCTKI
SMARCA2 act: increases SMARCA2 function in MMTV reporter cells; MG213 cells, MMTV-luciferase reporter, dexamethasone, overnight; activation, % at 9.1 µM; actives 1% (n = 370,000); AID 652017; in the data active = activation above about 7.8%;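 note: 0% = vehicle wells and 100% = reference activator wells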
ssDAF12 agonist: S. stercoralis DAF-12 activation, primary screen. HEK293 ssDAF-12/GRIP1 lit1-tk-luc reporter, luminescence; % of 3 µM dafachronic acid response. activation, % at 6.8 µM. actives 1% (n = 370,000). AID 652126;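 active = activation above the mean over all tested compounds plus 3 SD, cut at about 0.9% in these data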;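 note: 0% = DMSO-only wells and 100% = 3 µM delta7-dafachronic acid wells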
hgDAF12 agonist: hgDAF-12 agonism, primary luciferase screen. AID 687014. activation, % at 6.8 µM. HEK293 GAL4-hgDAF12 UAS-luciferase reporter, agonist luminescence; normalized to butyrate control. actives 1.8% (n = 370,000);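 active = activation above a cutoff set at the mean of all screened compounds plus 3 SD, cut at about 10% in these data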;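 note: 0% = DMSO wells and 100% = sodium butyrate wells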
DAX1 conf: NR0B1 (human) inhibition, confirmation; HEK293T StAR-promoter luciferase reporter, SF-1/DAX-1 repression; actives 87% (n = 2,400); AID 652134; shares compounds with DAX1 inh-1; inhibition, % at 6.8 µM;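 active = inhibition above the average of every tested compound plus 3 SD, cut at about 3.8% in these data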;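 note: 0% = DAX-1 cells with DMSO and 100% = no DAX-1 control cells with DMSO; active compounds raise luminescence by relieving repression of the StAR reporter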
Target sequence (P51843 whole entry, looked up): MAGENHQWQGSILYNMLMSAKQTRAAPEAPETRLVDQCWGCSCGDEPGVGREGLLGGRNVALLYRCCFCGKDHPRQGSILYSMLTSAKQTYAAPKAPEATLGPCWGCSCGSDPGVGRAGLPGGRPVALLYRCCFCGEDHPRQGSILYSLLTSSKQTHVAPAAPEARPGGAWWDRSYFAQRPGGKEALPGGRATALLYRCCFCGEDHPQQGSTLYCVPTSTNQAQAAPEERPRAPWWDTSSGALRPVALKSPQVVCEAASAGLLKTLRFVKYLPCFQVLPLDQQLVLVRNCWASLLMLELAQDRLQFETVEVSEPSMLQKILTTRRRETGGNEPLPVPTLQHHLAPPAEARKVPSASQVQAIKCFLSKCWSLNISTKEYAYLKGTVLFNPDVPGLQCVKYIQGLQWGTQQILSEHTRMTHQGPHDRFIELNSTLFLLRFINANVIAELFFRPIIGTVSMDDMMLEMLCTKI
SF1 AF2mut Luc: nonselective inhibitor or artifact in SF-1 mutant DAX1 counter-screen; shares compounds with DAX1 inh-1; HEK293 StAR-luciferase, SF-1 AF2 mutant, luminescence; inhibition, % at 6.8 µM; actives 78% (n = 2,400);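 active = inhibition above the mean of all tested compounds plus 3 SD, cut at about 3% in these data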;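 note: 0% = DAX-1 transfected cells with DMSO and 100% = cells without DAX-1 with DMSO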
SMARCA2 conf: SMARCA2 activation, confirmation screen; shares compounds with SMARCA2 act; MG213 cells, MMTV-luciferase with dexamethasone, luminescence, overnight; MG213 cells expressing E1A, Rb sequestered; DMSO wells 0%, reference activator 100%; activation, % at 9.1 µM; actives 30% (n = 3,500); AID 652260;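 active = activation above its plate's cutoff, the mean activation of tested wells plus 3 SD, cut at about 7.9% in these data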
VP16 Luc act: counter-screen for SMARCA2 activators: GAL4-VP16 luciferase reporter activation; HEK293 GAL4-VP16 pG5luc reporter, luciferase luminescence; scaled: DMSO wells 0%, SAHA wells 100%; actives 41% (n = 3,500); activation, % at 9.1 µM; shares compounds with SMARCA2 act;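 active = activation above the solvent-only control well mean plus 3 SD, averaged across control plates, cut at about 5.2% in these data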
LXR ag: activates human LXR-beta, counter-screen for hcDAF-12 agonists. shares compounds with hcDAF-12 act. HEK293 Gal4-LXR tk-luc reporter, luminescence, 24 h; normalized: DMSO 0%, positive control 100%. activation, % at 6.8 µM. 3,400 tested, under 10 active. AID 743027;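 active = mean percent activation of the reporter above a cutoff set as the average over tested compounds plus their standard deviation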
hcDAF12 ag: confirmation of H. contortus DAF-12 agonists. shares compounds with hcDAF-12 act. activation, % at 6.8 µM. HEK293 hcDAF-12 lit1-tk-luc reporter, luminescence; % of Δ7-dafachronic acid response. actives 61% (n = 3,400);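 active = mean activation across triplicate tests above the threshold derived from the earlier primary screen, cut at about 5.5% in these data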;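 note: 0% = DMSO only wells and 100% = 3 µM Δ7-dafachronic acid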
Starred values were filed as active, the others as inactive; . = no result given.

SMILES	hcDAF-12 act	DAX1 inh-1	DAX1 inh-2	SMARCA2 act	ssDAF12 agonist	hgDAF12 agonist	DAX1 conf	SF1 AF2mut Luc	LXR ag	hcDAF12 ag	others
Fc1cccc(F)c1/C=C/c1ccc2ccccc2n1	23.0*	5.7*	-1.0	3.2	2.7*	20.1*	15.8*	8.4*	2.4	22.9*
COc1cc(N/N=C/c2ccc(N(C)C)cc2)ncn1	11.4*	10.4*	-2.4	3.3	0.9	11.8*	11.8*	4.3*	1.6	8.4*
CC1(C)CC(C(=O)NCCC(c2ccccc2)c2ccco2)CCO1 (configuration not stated)	-1.5	0.7	0.7	2.1	-1.1	0.6	.	.	.	.
Cc1cc(C(=O)CSc2nnc(N)s2)c(C)n1Cc1cccs1	6.7*	6.2*	-3.6	6.7	-0.1	8.0	15.6*	2.2	0.8	4.5
O=C(Cn1c(COc2ccccc2)nc2ccccc21)Nc1cccc(Cl)c1	1.5	-0.4	1.5	-1.4	-0.9	3.7	.	.	.	.
COc1ccc(Nc2nnc(SCC(=O)N3CCCC3)s2)cc1	-1.6	-0.4	0.2	1.4	-1.4	0.0	.	.	.	.
O=C1CS/C(=C/C(=O)c2ccccc2)N1	-0.7	-0.1	0.3	3.5	-1.0	1.3	.	.	.	.
Cc1ccc(C(=O)NC2CCN(S(=O)(=O)c3ccccc3F)CC2)cc1	-1.3	-0.5	-1.5	-1.2	-2.3	0.3	.	.	.	.
O=C(NCc1ccccc1)[C@@H]1CCCN1C(=O)[C@H]1CCCN1C(=O)c1ccc(F)cc1F	1.1	0.5	.	0.3	-1.3	-1.6	.	.	.	.
CC(C)C[C@H](NS(=O)(=O)c1ccc(F)cc1F)C(=O)N1CCC[C@H]1C(=O)NCc1ccccc1	3.4	1.3	.	-0.8	-1.0	9.0	.	.	.	.
CCOC(=O)c1c(SCC(=O)Nc2nccs2)nc(C)c(C)c1C	11.2*	6.6*	0.5	4.2	0.0	5.3	4.1*	2.2	0.4	2.2
COc1ccc(Cl)c2c1[nH]c1nc(SCc3ccccn3)nnc12	8.6*	10.8*	2.1	5.8	1.6*	14.7*	10.4*	2.8	1.0	6.1*
CC(=O)Nc1cccc(-c2nc3ccccc3c(=O)o2)c1	-1.5	-0.7	0.0	-0.6	-1.1	1.1	.	.	.	.
Oc1ccccc1-c1cc(-c2ccccc2)no1	22.5*	6.2*	4.2	5.2	4.8*	14.5*	19.8*	13.8*	2.0	18.6*
CCOc1cc(C(=O)Nc2cccc(C(C)=O)c2)ccc1OCC(=O)N1CCCCC1	-1.6	-0.1	0.9	-1.4	-1.3	-1.4	.	.	.	.
CCc1nnc(NC(=O)CSc2nc(C)cc(C)c2C#N)s1	7.7*	6.7*	-0.8	5.0	-0.6	10.9*	14.6*	8.4*	1.2	9.5*
CC(=O)Nc1ccc(NC(=O)CSc2nnc(NC(=O)c3cccc(F)c3)s2)cc1	11.6*	7.5*	-0.6	2.1	1.1*	8.8	4.6*	4.6*	0.2	3.6
Cc1cccc(N/C=C/C(=O)c2cccs2)c1C	14.8*	6.3*	0.5	3.6	2.9*	12.7*	14.4*	7.3*	1.6	20.6*
N/C(=N\OC(=O)c1cccc(F)c1)c1ccccn1	8.2*	10.6*	-1.1	5.2	0.4	8.6	11.5*	5.2*	1.0	4.9
N/C(=N\OC(=O)c1ccc(Br)o1)c1ccccn1	8.3*	9.4*	1.1	3.8	0.7	10.3	14.6*	6.2*	0.8	2.6
Cn1cc(Cl)c(C(=O)Nc2nc3ccccc3s2)n1	20.9*	7.0*	0.2	7.9*	3.3*	19.0*	14.3*	7.3*	1.7	17.9*
COc1ccc(-c2nnc3n2N=C(c2cccc([N+](=O)[O-])c2)CS3)cc1	-1.4	-2.7	.	-5.1	-0.5	-1.1	.	.	.	.
Cc1ccc2nc(-c3ccc(NC(=O)COC(=O)c4cncc(Br)c4)cc3)sc2c1	9.5*	5.7*	2.8	5.9	1.6*	13.1*	17.1*	7.5*	1.9	12.2*
Cc1cc(C(=O)Nc2cccc(C(=O)O)c2)c(C)o1	-1.0	0.6	-0.2	5.4	-1.2	5.8	.	.	.	.
COc1ccc(C(=O)N=c2sc3ccccc3n2C)cc1	13.0*	5.8*	4.7*	1.7	2.8*	16.3*	10.5*	7.0*	1.5	19.0*
SMILES	hcDAF-12 act	DAX1 inh-1	DAX1 inh-2	SMARCA2 act	ssDAF12 agonist	hgDAF12 agonist	DAX1 conf	SF1 AF2mut Luc	LXR ag	hcDAF12 ag	others
O[C@@H]1CN(CC2CCCCC2)[C@@H](c2ccccc2)C[C@H]1n1cc(C2CC2)nn1	-0.3	0.7	1.9	-5.2	-0.4	-3.4	.	.	.	.
CC(=O)c1sc(NC(=O)c2ccco2)nc1-c1ccccc1	.	.	0.7	.	.	.	.	.	.	.
c1ccc(Nc2nc(-c3cccs3)cs2)nc1	14.6*	4.6*	1.1	2.4	2.6*	11.8*	13.1*	5.1*	2.1	19.1*
Cc1ccc(-c2cc(C(=O)NCCCn3ccnc3)no2)cc1	-1.8	-0.3	0.4	-0.2	-1.2	7.5	.	.	.	.
Cc1cc(C(=O)COC(=O)c2n[nH]c(=O)c3ccccc23)c(C)n1C	-0.7	3.2	0.3	4.6	-0.9	5.6	.	.	.	.
O=C(O)c1ccc(-c2nc3ccccc3s2)o1	1.6	0.9	-3.4	7.7	-0.9	4.7	.	.	.	.
c1ccc(CCc2nc(-c3ccccn3)no2)cc1	1.8	3.6	1.8	4.3	-1.4	9.4	.	.	.	.
